# According to PubChem BioAssay (NCATS):
# Values joined by “and” are separate entries in the source; they are usually repeats but may differ in a detail not shown here. Equal values may be shown once. Unmarked numbers belong to inactive results. Inconclusive results are not listed. A call without a number means that no potency is given here. Where a structure was tested more than once in an assay, its records may differ in their call. Active and inactive are the calls of the source. Unless noted, the call rests on the fitted dose curve; in most records, active means well fitted curve in the direction sought with a large enough effect; inconclusive means small, poorly fitted or top-dose-only effect, or another doubt; inactive means no such curve, though single readings can be large; an effect the other way counts as inactive or inconclusive.
# Key:
# [1] = biological target: Tumor necrosis factor (Homo sapiens) (UniProt P01375); test: qHTS assay to identify small molecules that stimulate Tumor Necrosis Factor-alpha (TNF-alpha) secretion (AID 651757; active means well fitted curve in the direction sought with a large enough effect in the signal ratio; the % refers to the signal ratio)
# Procedure, shortened: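 Human monocytic THP-1 cells are plated, treated with compound and held at 37 C for 17 hrs. Labeled anti-TNF-alpha antibody mixture is then added; after 3 hr at room temperature, TR-FRET signal reports secreted TNF-alpha.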
# [2] = qHTS assay for environmental chemicals that activate the Aryl hydrocarbon Receptor (AhR) signaling pathway (AID 651777); details: 1A2-DRE human hepatoma cells, luciferase, 24 h; active compounds read high; further: nearly all actives have a fitted effect of over 15% in size
# Procedure, shortened: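 Luminescence read-out: One-Glo added for 30 min at RT after 24 hr compound treatment (37 C, 5% CO2) of human hepatoma cells expressing a DRE/CYP1A2 promoter–luciferase reporter; increased signal indicates AhR activation.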
# [3] = biological target: Peroxisome proliferator-activated receptor alpha (Homo sapiens) (UniProt Q07869); test: qHTS assay for small molecule agonists of the peroxisome proliferator-activated receptor alpha (PPARalpha) signaling pathway (AID 651778); details: PathHunter PPARalpha complementation, chemiluminescence, 6 h; max response: active compounds read high
# Procedure, shortened: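 Cells plated at 2,000/well and held overnight at 37 C, 5% CO2, then compound added by pin tool for 6 hr; after PathHunter detection reagent and 60 min at room temperature, chemiluminescence from enzyme complementation was read.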
# [4] = biological target: Nuclear receptor ROR-gamma (Homo sapiens) (UniProt P51449); test: qHTS assay for small molecule antagonists of the retinoid-related orphan receptor gamma (ROR-gamma) signaling pathway (AID 651802);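 further: CHO cells with doxycycline-induced ROR-gamma expression; series mostly up to about 92 µM; nearly all actives have a fitted effect of over 60% in size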
# Procedure, shortened: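 Steps: cells dispensed; compound or DMSO transferred by pin tool; doxycycline added to induce the ROR response element-driven luciferase; plates held 16hr at 37C; ONE-Glo added and luminescence measured.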
# [5] = qHTS assay for small molecule agonists of the antioxidant response element (ARE) signaling pathway measured by Nrf2-dependant transcriptional activity (AID 720636; active means well fitted curve in the direction sought with a large enough effect in the repeat runs; an effect the other way counts as inactive or inconclusive;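 further: HepG2 cells with an ARE-driven luciferase reporter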)
# Procedure, shortened: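 HepG2 ARE-luc reporter line, 1% dialyzed FBS; 6 hr attachment at 37 C, compound pinned in, 16 hr at 37 C/5% CO2; ONE-Glo, 30 min RT, luminescence read.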
# [6] = qHTS assay for small molecule antagonists of the retinoid-related orphan receptor gamma (ROR-gamma) signaling pathway - cell viability counter screen (AID 720652; active means well fitted curve in the direction sought with a large enough effect in the repeat runs; an effect the other way counts as inactive or inconclusive;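 further: CHO reporter cells with doxycycline-induced ROR-gamma expression; series mostly up to about 92 µM; compound exposure lasted 16 hr before ATP read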)
# Procedure, shortened: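 Steps: seed CHO cells bearing TET-inducible ROR and ROR response element-luciferase; rest 5 hr at 37 C; add compound, then doxycycline; incubate 16 hr; add CellTiter-Glo and read luminescence as ATP-based viability.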
# [7] = qHTS assay for small molecule agonists of the antioxidant response element (ARE) signaling pathway measured by Nrf2-dependant transcriptional activity - cell viability counter screen (AID 720653; active means well fitted curve in the direction sought with a large enough effect in the repeat runs; an effect the other way counts as inactive or inconclusive); details: ARE-bla HepG2 viability, CellTiter-Glo ATP luminescence, 16 h; max response: active compounds read low
# Procedure, shortened: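 ARE-bla HepG2 cells (2,000/well) rested 5 hrs at 37C/5% CO2, then exposed to compounds in DMSO for 16 hrs. Viability was read in the same wells as intracellular ATP by luminescence, 30 min at room temperature after reagent addition.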
# [8] = qHTS Assay for Identifying Gametocytocidal Compounds (AID 743244); further: potency means the concentration at half of the fitted maximal effect;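 on max response: actives lower the fluorescent signal which means gametocytes are killed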; details: P. falciparum 3D7 stage III-V gametocytes, alamarBlue, 72 h; max response: active compounds read low
# Procedure, shortened: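 P. falciparum 3D7 stage III–V gametocytes (20,000 cells/well) were exposed to compounds for 72 h at 37 °C, 5% CO2. AlamarBlue was then added for 24 h; decreased resorufin fluorescence (Ex 525/Em 598 nm) indicated loss of viability.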
# [9] = qHTS assay for cell viability of HEK293 cells (AID 743288); details: ATP luminescence (CellTiter-Glo), 18 h; max response: active compounds read low; further: nearly all actives have a fitted effect of over 50% in size; further: potency means the concentration at half of the fitted maximal effect
# Procedure, shortened: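 Readout is luciferase-coupled ATP content (CellTiter-Glo luminescence, 30 min room temperature) as a measure of metabolically competent cells. Parental HEK293 cells were plated 5 h or more before compound addition, then treated 18 h at 37 C.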
# [10] = qHTS for Inhibitors of Ubiquitin-specific Protease USP2a Using CHOP2 as the Reporter: K633 Counterscreen (AID 652168); further: series mostly up to about 57 µM
# Procedure, shortened: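 Detection-system control: fluorescence of K48-linked DiUb-4IQF substrate (100 nM as added) tracked over time, Ex 525/Em 598, with pinned compounds and no enzyme, in pH 8 Tris buffer containing beta-mercaptoethanol and 0.05% Chaps.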
# [11] = qHTS for Inhibitors of Ubiquitin-specific Protease USP2a Using CHOP2 as the Reporter: Cytotox Assay (AID 652170);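 further: HCT116 human colon cancer cells at 600 per well; series mostly up to about 46 µM; nearly all actives have a fitted effect of over 70% in size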
# Procedure, shortened: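 Cytotoxicity read as ATP luminescence (CellTiter-Glo) after 72 hr compound treatment at 37 deg C. Cells: HCT116, 600/well in DMEM plus 10% FBS. Normalization between DMSO-treated cells and cell-free wells.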
# [12] = biological target: Tyrosine-protein kinase Yes (Homo sapiens) (UniProt P07947); test: qHTS for small molecule inhibitors of Yes1 kinase: Primary Screen (AID 686947); further: nearly all actives have a fitted effect of over 60% in size
# Procedure, shortened: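 ADP-Glo luminescence reports ADP formed by 4 nM Yes1 phosphorylating poly(E4Y) (0.3 mg/mL) with 0.1 mM ATP for 60 min at room temperature, following 20 min compound preincubation; normalised between DMSO wells with and without enzyme.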
# [13] = qHTS for small molecule inhibitors of Yes1 kinase: Counter Assay (AID 686950);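 further: no kinase present so only ADP-Glo detection of a fixed ADP amount is tested; luminescence from ADP-Glo reporting ADP in a fixed ATP and ADP mixture; series mostly up to about 77 µM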
# Procedure, shortened: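 Measuring interference with ADP-Glo, the assay ran 60 min at room temperature on an ATP/ADP mix lacking enzyme. Values were normalized to ATP-plus-ADP (maximum) and ATP-only (minimum) DMSO controls.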
# [14] = biological target: Arylsulfatase A (Homo sapiens) (UniProt P15289); test: qHTS screen for enhancers of Arylsulfatase A (ASA1): LOPAC Validation Assay (AID 720538); details: outcome: dose series up to 57.5 µM
# Procedure, shortened: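 Enhancer assay in patient-derived MLD fibroblasts carrying ASA-I179S: 48 h compound exposure at 37 C, then 14 h room-temperature pNCS turnover (0.5 mM final) in lysis buffer. Read by fluorescence at 525/598 nm after NaOH stop.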
# [15] = qHTS for compounds that reverse cellular toxicity of Amyloid beta (A-beta) peptide in yeast: LOPAC Validation Assay (AID 720559)
# Procedure, shortened: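 Rescue of A-beta toxicity was scored as yeast growth by 600 nm absorbance after 48 hr at 30 C with compound. Normalization used DMSO (negative) and equimolar ferric chloride plus clioquinol (positive).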
# [16] = qHTS for Activators of Parkin Expression: LOPAC Validation Assay (NLuc Reporter) (AID 720572)
# Procedure, shortened: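 Cells harboring the Parkin-promoter coincidence reporter were treated for 24 h at seven concentrations. NLuc output was measured sequentially after the FLuc channel and scaled between DMSO and positive control values.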
# [17] = biological target: T1, Hexokinase-4 (Homo sapiens) + Glucokinase regulatory protein (Homo sapiens) (UniProt P35557+Q14397); test: qHTS assay for inhibitors of recombinant human GCK-GKRP interaction: ADP-Glo assay (AID 743206)
# Procedure, shortened: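 Pin-transferred compounds meet a 15 nM GST-GCK/15 nM FLAG-GKRP/2 uM S6P mix (dispense concentrations). ATP is then added to 0.4 mM final with 5 mM glucose, and the reaction runs 60 min at room temperature. ADP is quantified luminescently.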
# [18] = biological target: T1, Hexokinase-4 (Homo sapiens) + Glucokinase regulatory protein (Homo sapiens); test: qHTS assay for inhibitors of recombinant human GCK-GKRP interaction: HTRF assay (AID 743207)
# Procedure, shortened: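 After 60 min equilibration at room temperature with anti-FLAG XL665 and anti-GST antibodies, FRET ratio (665/615 nm, excitation 320 nm) was read. Proteins: GST-GCK and FLAG-GKRP, each 5 nM, plus 2 uM S6P, pH 7.1 buffer; GCK-free wells define minimum signal.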
# [19] = qHTS assay for small molecule disruptors of the mitochondrial membrane potential - 5 hr assay (AID 651755; calls by dose curve; further: nearly all actives have a fitted effect of over 40% in size; further: potency means the concentration at half of the fitted maximal effect)
# Procedure, shortened: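 Seed HepG2 overnight, add compound, incubate 5 hr at 37C and 5% CO2, stain 30 min with Mito-MPS, then measure monomer (490/535 nm) and aggregate (540/590 nm) fluorescence.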
# [20] = qHTS assay to identify small molecules that stimulate interleukin-8 (IL-8) secretion (AID 651758; active means well fitted activation curve with a large enough effect in the signal ratio; the % refers to the signal ratio)
# Procedure, shortened: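 Quantitative HTS in THP-1 monocytic cells at 2000 cells per well, with 16 hrs compound incubation at 37 C. IL-8 in the medium was then quantified by HTRF immunoassay, read after 1-3 hrs at room temperature.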
# Sequence of Tumor necrosis factor (Homo sapiens) (P01375 whole entry, looked up): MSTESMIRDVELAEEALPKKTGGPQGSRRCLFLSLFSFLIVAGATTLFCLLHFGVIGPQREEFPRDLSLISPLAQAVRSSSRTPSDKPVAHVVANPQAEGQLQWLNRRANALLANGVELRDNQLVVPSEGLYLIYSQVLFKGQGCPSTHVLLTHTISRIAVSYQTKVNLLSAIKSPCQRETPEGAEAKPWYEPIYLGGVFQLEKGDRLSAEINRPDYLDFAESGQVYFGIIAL
# Sequence of Tyrosine-protein kinase Yes (Homo sapiens) (P07947 whole entry, looked up): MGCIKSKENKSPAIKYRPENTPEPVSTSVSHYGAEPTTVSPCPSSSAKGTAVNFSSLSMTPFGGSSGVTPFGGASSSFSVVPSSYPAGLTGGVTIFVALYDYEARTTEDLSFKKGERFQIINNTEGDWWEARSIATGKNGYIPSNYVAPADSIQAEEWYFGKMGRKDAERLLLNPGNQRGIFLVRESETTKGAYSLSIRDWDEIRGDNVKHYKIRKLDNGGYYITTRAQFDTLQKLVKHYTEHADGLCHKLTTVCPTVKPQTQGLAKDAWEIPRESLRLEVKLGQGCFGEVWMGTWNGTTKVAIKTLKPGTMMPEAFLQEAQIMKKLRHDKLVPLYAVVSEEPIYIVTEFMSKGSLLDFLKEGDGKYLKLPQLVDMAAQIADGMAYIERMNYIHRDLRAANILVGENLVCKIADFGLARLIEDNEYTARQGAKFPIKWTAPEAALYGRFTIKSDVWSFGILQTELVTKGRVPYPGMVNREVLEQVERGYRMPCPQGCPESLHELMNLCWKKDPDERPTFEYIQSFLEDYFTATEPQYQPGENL
# T1 sequence (P35557 whole entry, looked up): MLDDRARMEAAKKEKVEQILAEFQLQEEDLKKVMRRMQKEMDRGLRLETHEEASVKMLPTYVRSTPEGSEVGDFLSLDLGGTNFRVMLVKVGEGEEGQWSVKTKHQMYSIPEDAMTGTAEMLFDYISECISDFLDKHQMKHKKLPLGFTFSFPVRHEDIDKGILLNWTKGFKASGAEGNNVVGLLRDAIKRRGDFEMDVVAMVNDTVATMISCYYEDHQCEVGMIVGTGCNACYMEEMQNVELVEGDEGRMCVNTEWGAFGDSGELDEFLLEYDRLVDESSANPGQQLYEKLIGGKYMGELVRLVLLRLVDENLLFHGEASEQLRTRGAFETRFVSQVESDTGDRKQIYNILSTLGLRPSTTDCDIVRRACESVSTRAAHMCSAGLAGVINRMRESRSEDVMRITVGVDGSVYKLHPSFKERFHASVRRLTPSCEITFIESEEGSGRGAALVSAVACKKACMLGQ
# T1 sequence (Q14397 whole entry, looked up): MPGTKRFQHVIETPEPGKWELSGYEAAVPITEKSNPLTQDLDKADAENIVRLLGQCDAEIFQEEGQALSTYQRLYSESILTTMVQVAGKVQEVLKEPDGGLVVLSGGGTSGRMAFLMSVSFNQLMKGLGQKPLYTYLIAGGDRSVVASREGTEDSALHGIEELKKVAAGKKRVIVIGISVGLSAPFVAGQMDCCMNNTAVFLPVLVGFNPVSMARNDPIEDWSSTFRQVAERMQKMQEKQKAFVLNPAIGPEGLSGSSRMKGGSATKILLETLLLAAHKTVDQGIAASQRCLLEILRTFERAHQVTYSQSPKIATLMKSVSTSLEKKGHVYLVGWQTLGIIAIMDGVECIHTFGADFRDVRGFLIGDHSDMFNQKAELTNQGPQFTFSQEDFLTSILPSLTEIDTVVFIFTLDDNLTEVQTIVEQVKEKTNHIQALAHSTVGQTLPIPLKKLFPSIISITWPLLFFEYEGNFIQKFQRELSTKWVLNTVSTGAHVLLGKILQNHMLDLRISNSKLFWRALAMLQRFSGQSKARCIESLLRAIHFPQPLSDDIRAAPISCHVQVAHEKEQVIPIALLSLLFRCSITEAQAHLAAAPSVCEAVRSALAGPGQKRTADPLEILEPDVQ
# Sequence of Peroxisome proliferator-activated receptor alpha (Homo sapiens) (Q07869 whole entry, looked up): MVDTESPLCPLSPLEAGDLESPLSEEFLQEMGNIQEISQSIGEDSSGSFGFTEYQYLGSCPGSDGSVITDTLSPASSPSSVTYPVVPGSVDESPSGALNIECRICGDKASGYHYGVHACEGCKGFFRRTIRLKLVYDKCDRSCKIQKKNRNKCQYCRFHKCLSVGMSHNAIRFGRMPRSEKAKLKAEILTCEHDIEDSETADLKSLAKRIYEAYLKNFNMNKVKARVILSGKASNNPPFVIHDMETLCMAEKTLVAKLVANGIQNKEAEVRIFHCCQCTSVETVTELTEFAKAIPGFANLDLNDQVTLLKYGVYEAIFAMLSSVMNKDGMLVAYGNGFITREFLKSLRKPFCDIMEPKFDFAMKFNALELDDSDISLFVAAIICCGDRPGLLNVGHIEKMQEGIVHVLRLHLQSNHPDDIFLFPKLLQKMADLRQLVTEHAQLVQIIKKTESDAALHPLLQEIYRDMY
# Sequence of Nuclear receptor ROR-gamma (Homo sapiens) (P51449 whole entry, looked up): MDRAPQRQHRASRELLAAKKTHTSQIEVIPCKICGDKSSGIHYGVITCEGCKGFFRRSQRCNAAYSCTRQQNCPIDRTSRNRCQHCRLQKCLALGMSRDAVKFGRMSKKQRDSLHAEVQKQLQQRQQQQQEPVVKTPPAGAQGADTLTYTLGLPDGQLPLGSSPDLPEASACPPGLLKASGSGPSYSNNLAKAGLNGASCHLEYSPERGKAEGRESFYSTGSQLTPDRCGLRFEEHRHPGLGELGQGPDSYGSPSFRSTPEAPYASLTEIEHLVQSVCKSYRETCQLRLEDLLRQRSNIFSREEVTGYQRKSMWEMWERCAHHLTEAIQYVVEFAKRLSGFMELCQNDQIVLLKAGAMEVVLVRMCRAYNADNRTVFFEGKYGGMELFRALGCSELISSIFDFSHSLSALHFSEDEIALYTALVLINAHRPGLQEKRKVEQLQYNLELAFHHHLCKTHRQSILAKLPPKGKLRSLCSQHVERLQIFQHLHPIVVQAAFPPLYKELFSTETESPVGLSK
# Sequence of Arylsulfatase A (Homo sapiens) (P15289 whole entry, looked up): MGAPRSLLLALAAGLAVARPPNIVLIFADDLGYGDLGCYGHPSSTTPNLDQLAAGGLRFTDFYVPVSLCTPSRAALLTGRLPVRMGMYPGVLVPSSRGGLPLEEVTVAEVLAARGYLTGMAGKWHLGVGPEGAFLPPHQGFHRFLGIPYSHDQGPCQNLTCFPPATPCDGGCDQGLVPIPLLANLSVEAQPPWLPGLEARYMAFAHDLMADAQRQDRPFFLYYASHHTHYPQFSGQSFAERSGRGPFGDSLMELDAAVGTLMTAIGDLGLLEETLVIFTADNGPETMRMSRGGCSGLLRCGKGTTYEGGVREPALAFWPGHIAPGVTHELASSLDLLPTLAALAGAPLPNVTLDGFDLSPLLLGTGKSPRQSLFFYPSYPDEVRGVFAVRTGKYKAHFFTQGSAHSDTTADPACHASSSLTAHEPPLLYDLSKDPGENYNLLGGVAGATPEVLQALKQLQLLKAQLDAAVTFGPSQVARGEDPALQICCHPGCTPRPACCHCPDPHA
smiles,measurement,setting,value
Cc1ccnc2c1NC(=O)c1cccnc1N2C1CC1,outcome,[1],inactive
same,activation,[2],0.221%
same,max response,[3],-3.94%
same,Potency,[4],inactive
same,outcome,[5],inactive
same,Potency,[6],inactive
same,max response,[7],-0.463%
same,max response,[8],21.9%
same,max response,[9],-6.97%
Cc1cc(NS(=O)(=O)c2ccc(N)cc2)no1,outcome,[1],inactive
same,activation,[2],-0.784%
same,max response,[3],-1.17%
same,Potency,[4],inactive
same,outcome,[10],inactive
same,outcome,[11],inactive
same,outcome,[5],inactive
same,Potency,[6],inactive
same,max response,[7],3.89%
same,max response,[8],-4.78%
same,max response,[9],-9.46%
CCN(CC)CCn1c(=O)c(Cc2ccc(OC)cc2)nc2ccccc21,outcome,[12],inactive
same,outcome,[13],inactive
same,outcome,[14],inactive
same,outcome,[15],inactive
same,outcome,[16],inactive
same,outcome,[17],inactive
same,outcome,[18],inactive
same,max response,[8],-7.99%
COc1ccc2cc3[n+](cc2c1OC)CCc1cc2c(cc1-3)OCO2,Potency,[19],9.44 µM (active)
same,max response,[3],-3.31%
same,Potency,[4],inactive
same,outcome,[5],inactive
same,Potency,[6],inactive
same,max response,[7],-27.8%
same,max response,[9],-16%
NNC(=O)c1ccncc1,Potency,[19],inactive
same,outcome,[1],inactive
same,outcome,[20],inactive
same,activation,[2],4.86%
same,max response,[3],-1.45%
same,Potency,[4],inactive
same,outcome,[5],inactive
same,Potency,[6],inactive
same,max response,[7],-4.52%
same,max response,[8],-1.22%
same,max response,[9],-4%
Cc1ncc([N+](=O)[O-])n1CCO,outcome,[20],inactive
same,activation,[2],-0.201%
same,max response,[3],-0.879%
same,Potency,[4],inactive
same,outcome,[5],inactive
same,Potency,[6],inactive
same,max response,[7],-1.04%
same,max response,[8],-1.29%
same,max response,[9],-4.68%
CC(=O)[C@H]1CC[C@H]2[C@@H]3CCC4=CC(=O)CC[C@]4(C)[C@H]3CC[C@]12C,outcome,[1],inactive
same,activation,[2],0.0693% and 1.75% and -2.26%
same,max response,[3],1.94% and -2.09% and -1.65%
same,outcome,[15],inactive
same,outcome,[16],inactive
same,outcome,[5],inactive
same,max response,[7],-18% and -11.7% and -23.6%
same,outcome,[17],inactive
same,outcome,[18],inactive
same,max response,[8],-0.829% and 23.1%
same,Potency,[9],44.7 µM (active)
same,max response,[9],-28%
Cc1noc(NS(=O)(=O)c2ccc(N)cc2)c1C,outcome,[1],inactive
same,activation,[2],0.11% and 1.55%
same,max response,[3],0.0609% and -2.74%
same,outcome,[5],inactive
same,Potency,[6],inactive
same,max response,[7],-4.33% and -0.699%
same,max response,[8],-10.4% and -5.26%
same,max response,[9],-2.22% and 5.06%
C[C@]12C=CC(=O)C=C1CC[C@@H]1[C@@H]2C(=O)C[C@@]2(C)[C@H]1CC[C@]2(O)C(=O)CO,Potency,[19],inactive
same,outcome,[1],inactive
same,activation,[2],-0.111%
same,max response,[3],-2.07%
same,Potency,[4],inactive
same,outcome,[5],inactive
same,Potency,[6],inactive
same,max response,[7],1.48%
same,max response,[8],18%
same,max response,[9],0.765%
NC1(c2ccc(-c3nc4ccn5c(=O)[nH]nc5c4cc3-c3ccccc3)cc2)CCC1,outcome,[13],inactive
same,Potency,[8],11.8 µM (active)
Nc1nc(N)c2nc(CNc3ccc(C(=O)NC(CCC(=O)O)C(=O)O)cc3)cnc2n1 (stereo unspecified),activation,[2],-4.32%
same,max response,[3],-1.16%
same,outcome,[15],inactive
same,outcome,[16],inactive
same,outcome,[5],inactive
same,outcome,[17],inactive
same,outcome,[18],inactive
same,max response,[8],32.7%
CNC(=O)c1cc(Oc2ccc(NC(=O)Nc3ccc(Cl)c(C(F)(F)F)c3)cc2)ccn1,outcome,[13],inactive
same,max response,[8],-3.89% and 12.7% and 20%
CC(C)C[C@H](NC(=O)[C@H](CCc1ccccc1)NC(=O)CN1CCOCC1)C(=O)N[C@@H](Cc1ccccc1)C(=O)N[C@@H](CC(C)C)C(=O)[C@@]1(C)CO1,outcome,[12],inactive
same,outcome,[13],inactive
same,Potency,[8],0.0118 µM (active)
CC(C)NCC(O)c1ccc(NS(C)(=O)=O)cc1 (stereo unspecified),outcome,[14],inactive
same,outcome,[15],inactive
same,outcome,[16],inactive
same,outcome,[17],inactive
same,outcome,[18],inactive
same,max response,[8],-0.473% and -8.06% and 37.8%
O=S(=O)(c1cccc2cnccc12)N1CCCNCC1,outcome,[12],inactive
same,outcome,[13],inactive
same,max response,[8],-7.26%
CC1=NN(c2ccccc2)C(=O)C1,outcome,[1],inactive
same,max response,[3],-0.816% and -5.33%
same,Potency,[4],inactive
same,outcome,[5],inactive
same,Potency,[6],inactive
same,max response,[7],-3.99% and -6.22%
same,max response,[8],-1.13%
same,max response,[9],-6.75% and -3.56%
COc1cc([C@@H]2c3cc4c(cc3[C@H](O)[C@H]3COC(=O)[C@H]23)OCO4)cc(OC)c1OC,outcome,[12],inactive
same,outcome,[13],inactive
CCC(=O)O[C@]1(C(=O)CCl)[C@@H](C)C[C@H]2[C@@H]3CCC4=CC(=O)C=C[C@]4(C)[C@@]3(F)[C@@H](O)C[C@@]21C,max response,[8],4.44%
CCC(=O)O[C@]1(C(=O)SCF)[C@H](C)C[C@H]2[C@@H]3C[C@H](F)C4=CC(=O)C=C[C@]4(C)[C@@]3(F)[C@@H](O)C[C@@]21C,max response,[8],-5%
